# Laboratory results as given in PubChem BioAssay AID720517 (National Center for Advancing Translational Sciences (NCATS), 2013).
# Inconclusive results are not listed. Where a call stands in place of a potency, no number is given. Activity calls are given as the source filed them. The call rests on the fitted dose curve; in most records, active means well fitted activation curve with a large enough effect; inconclusive means small, poorly fitted or top-dose-only effect; inactive means flat fitted curve, though single readings scatter.
# Test: qHTS for Inhibitors of Cell Surface uPA Generation: FP59 Counterscreen for Cherry-picked Compounds
# Conditions: FP59 anthrax toxin cytotoxicity counterscreen, cells; series mostly up to 115 µM
row,SMILES,Potency
1,O=C(/C=C/c1ccc(O)c(O)c1)O[C@@H]1C[C@](O)(C(=O)O)C[C@@H](O)[C@H]1O,inactive
2,O=C(Cc1ccc(Cl)cc1)c1c[nH]c(C(=O)NCCCn2ccnc2)c1,inactive
3,NC(=O)CC[C@H](NC(=O)c1ccc(F)cc1)C(=O)OCC(=O)Nc1c(F)c(F)c(F)c(F)c1F,inactive
4,COc1ccc(C2C(C(=O)c3ccc(C)o3)=C(O)C(=O)N2CC2CCCO2)cc1OC (stereo not given),inactive
5,COc1ccc(-n2nnnc2SCC(=O)Nc2nnc(C)s2)cc1,inactive
6,Cc1ccc(C(CC(=O)N2CCCC2)c2ccccc2)c(O)c1 (stereo not given),inactive
7,CCOC(=O)c1c(C)oc2ccc(OC(=O)COc3c(F)c(F)c(F)c(F)c3F)cc12,inactive
8,Cc1nn(CC(=O)OCC(=O)NC(C)c2ccccc2)c(C)c1[N+](=O)[O-] (stereo not given),inactive
9,COC(=O)COc1cc2ccccc2cc1C(=O)Nc1ccccc1,inactive
10,CCN(C(=O)CSc1ncnc2sccc12)c1c(N)n(Cc2ccccc2)c(=O)[nH]c1=O,inactive
11,O=C1[C@H]2[C@@H](c3ccc(F)cc3)N3C(=O)N(c4cccc(F)c4)C(=O)[C@@]3(Cc3ccc(Cl)cc3)[C@H]2C(=O)N1C1CCCCC1,inactive
12,O=C(NCCOc1ccc(F)cc1)C1CCN(S(=O)(=O)c2ccccc2)CC1,inactive
13,Cc1cc(-c2ccccc2)nc(N/N=C/c2ccc(N(C)C)cc2)n1,inactive
14,Cc1ccc(N2C(=O)c3ccccc3C2(O)c2ccccc2)cc1 (stereo not given),inactive
15,CCN(CC)C(=O)Cn1cc(/C=C(\C#N)C(=O)NC2CC2)c2ccccc21,inactive
